Read-out in test [1]: E-selectin (Homo sapiens) (UniProt P16581)
The experiment in a line: BSK_3C_Eselectin: BioMAP Diversity Plus: 3C Assay for Eselectin Biomarker Activity (AID 2283015).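 As to outcome: cell surface E-selectin protein quantified by ELISA 24 h after dosing.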 The settings on record: primary human endothelial cells (HUVEC); actives raise or lower the signal. In a few lines: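 HUVEC, 3C stimulation; compound exposure 24 h; E-selectin by ELISA; gain- or loss-of-signal fitted bidirectionally vs DMSO baseline.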

Read-out in test [2]: Interleukin-1 alpha (IL1a), IL1A (gene 3552)
The experiment in a line: BSK_BE3C_IL1a: BioMAP Diversity Plus: BE3C Assay for Interleukin-1 alpha (IL1a) Biomarker Activity (AID 2283016). Particulars: primary human bronchial epithelial cells; actives raise or lower the signal. In a few lines: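 BE3C primary human bronchial epithelium; cpd 24 h; IL-1a by ELISA; bidirectional fit vs DMSO; parallel SRB (0.1% SRB, 10% TCA fix, 560 nm) for cytotoxicity.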

Read-out in test [3]: Monocyte Chemoattractant Protein-1 (MCP1), CCL2 (gene 6347)
The experiment in a line: BSK_4H_MCP1: BioMAP Diversity Plus: 4H Assay for Monocyte Chemoattractant Protein-1 (MCP1) Biomarker Activity (AID 2283018). Particulars: primary human endothelial cells (HUVEC); actives raise or lower the signal. In a few lines:
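ELISA read-out of MCP-1 from human vascular endothelial primary cells taken at 24 hours after compound exposure. Activity was fitted in both directions relative to DMSO, which served as negative control.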

Read-out in test [4]: Human Leukocyte Antigen - DR isotype (HLADR), HLA-DRA (gene 3122)
The experiment in a line: BSK_3C_HLADR: BioMAP Diversity Plus: 3C Assay for Human Leukocyte Antigen - DR isotype (HLADR) Biomarker Activity (AID 2283019).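 As to outcome: ELISA of cell-surface HLA-DR on HUVEC 24 h after dosing.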 Particulars: primary human endothelial cells (HUVEC); actives raise or lower the signal. An outline of the steps: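 HUVEC, 3C stimulation, 24 h post-dose; HLA-DR by ELISA; bidirectional curve fit vs DMSO baseline; gain or loss of signal scored.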

Read-out in test [5]: Interleukin-8 (IL8), CXCL8 (gene 3576)
The experiment in a line: BSK_3C_IL8: BioMAP Diversity Plus: 3C Assay for Interleukin-8 (IL8) Biomarker Activity (AID 2283020). Particulars: primary human endothelial cells (HUVEC); actives raise or lower the signal. An outline of the steps: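 ELISA read-out of IL-8 from human umbilical vein endothelium, measured 24 h after chemical dosing. Activity is expressed relative to DMSO negative control, with both increases and decreases fitted.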

Read-out in test [6]: Monokine induced gamma interferon (MIG), CXCL9 (gene 4283)
The experiment in a line: BSK_3C_MIG: BioMAP Diversity Plus: 3C Assay for Monokine induced gamma interferon (MIG) Biomarker Activity (AID 2283021).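 As to AC50: MIG protein level measured by immunoassay in the treated endothelial cultures.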 The settings on record: primary human endothelial cells (HUVEC); actives raise or lower the signal. An outline of the steps: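 Read-out is ELISA detection of MIG on human umbilical vein endothelial cells, taken 24 h after dosing. Gain or loss of signal was scored relative to DMSO controls using bidirectional curve fitting.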

Test [7] can be described thus: BSK_3C_SRB: Viability Assessment in the BioMAP Diversity Plus: 3C Assay (AID 2283023).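 Also: fitted both ways against DMSO so a hit may be signal rise or drop.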 Particulars: primary human endothelial cells (HUVEC). In a few lines:
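HUVEC, 24 h post-dose; 10% TCA fix, 0.1% SRB stain, A560 nm. Bidirectional curve fit vs DMSO negative control.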

Read-out in test [8]: Matrix Metallopeptidase 1 (MMP1), MMP1 (gene 4312)
The experiment in a line: BSK_BE3C_MMP1: BioMAP Diversity Plus: BE3C Assay for Matrix Metallopeptidase 1 (MMP1) Biomarker Activity (AID 2283024). Particulars: primary human bronchial epithelial cells; actives raise or lower the signal. An outline of the steps:
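Human bronchial epithelial cells (BE3C system) exposed to compound for 24 h; MMP1 then quantified by ELISA. Activity was fitted in both directions relative to DMSO.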

Test [9] can be described thus: BSK_4H_SRB: Viability Assessment in the BioMAP Diversity Plus: 4H Assay (AID 2283027).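 Also: cells exposed to compound for 24 h before staining.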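 As to AC50: curves fitted both ways versus DMSO so AC50 may be loss or gain.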 Particulars: primary human endothelial cells (HUVEC). In a few lines:
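Absorbance at 560 nm of SRB-stained total protein served as the viability read-out in confluent primary human umbilical vein endothelium 24 h after chemical treatment. Curves were fitted bidirectionally against DMSO as negative control.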

Test [10] can be described thus: BSK_BE3C_SRB: Viability Assessment in the BioMAP Diversity Plus: BE3C Assay (AID 2283028).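 As to AC50: fitted both ways so AC50 may mark signal gain or loss versus DMSO.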 The settings on record: primary human bronchial epithelial cells. In a few lines:
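Primary human bronchial epithelium; chemical dosing, 24 h; 10% TCA fix, 0.1% SRB stain, A560; bidirectional fit vs DMSO baseline.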

Test [11] has as its target human Retinoid X Receptor beta (RXRb), RXRB (gene 6257) (UniProt P28702). Kind of test: ATG_RXRb_TRANS: Attagene TRANS-FACTORIAL HepG2 Assay for human Retinoid X Receptor beta (RXRb) (AID 2283013; active = hit-call score of the fitted dose curve at least 0.9, where 1 is the maximum). An outline of the steps: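 Transfect HepG2 with GAL4-UAS multi-reporter constructs (chimeric NR-Gal4, TRANS format); dose compound 24 h; isolate RNA, RT-PCR, FAM primer extension, HpaI digest; quantify by capillary electrophoresis; positive direction vs DMSO.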

Test [12] deals with human Vitamin D Receptor (VDR), VDR (gene 7421) (UniProt P11473). Kind of test: ATG_VDR_TRANS: Attagene TRANS-FACTORIAL HepG2 Assay for human Vitamin D Receptor (VDR) (AID 2283022; active = hit-call score of the fitted dose curve at least 0.9, where 1 is the maximum). In a few lines: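 RT-PCR/capillary electrophoresis read-out of reporter mRNA induction in transiently transfected HepG2; 24 h dosing; chimeric NR-Gal4 (TRANS format); gain-of-signal fit against DMSO baseline.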
Sequence of human Vitamin D Receptor (VDR), VDR (gene 7421) (P11473 whole entry, looked up, the tested form may be a part): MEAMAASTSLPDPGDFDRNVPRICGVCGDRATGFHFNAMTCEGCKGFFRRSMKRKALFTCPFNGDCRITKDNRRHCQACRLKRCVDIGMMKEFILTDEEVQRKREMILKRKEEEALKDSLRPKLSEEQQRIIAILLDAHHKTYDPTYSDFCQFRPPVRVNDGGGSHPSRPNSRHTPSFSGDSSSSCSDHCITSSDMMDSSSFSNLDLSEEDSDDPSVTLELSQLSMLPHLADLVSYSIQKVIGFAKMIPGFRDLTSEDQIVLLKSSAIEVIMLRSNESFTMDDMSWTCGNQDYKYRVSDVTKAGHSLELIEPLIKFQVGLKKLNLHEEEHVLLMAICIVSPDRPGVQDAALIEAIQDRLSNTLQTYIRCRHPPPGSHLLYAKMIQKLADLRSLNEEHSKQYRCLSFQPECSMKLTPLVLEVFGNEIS

Test [13] deals with Retinoic acid receptor RXR-alpha (Homo sapiens) (UniProt P19793). Kind of test: ATG_RXRa_TRANS: Attagene TRANS-FACTORIAL HepG2 Assay for human Retinoid X Receptor alpha (RXRa) (AID 2283012; active = hit-call score of the fitted dose curve at least 0.9, where 1 is the maximum). In a few lines:
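Transient transfection of human HepG2 with multiple GAL4-UAS reporter constructs; 24 h compound exposure; total RNA isolated, reverse-transcribed, PCR-amplified, 6-FAM labelled, HpaI-cut, resolved by capillary electrophoresis. Positive-direction fit versus DMSO.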

Test [14] has as its target human Thyroid Receptor alpha (THRa1), THRA (gene 7067) (UniProt P10827). Kind of test: ATG_THRa1_TRANS: Attagene TRANS-FACTORIAL HepG2 Assay for human Thyroid Receptor alpha (THRa1) (AID 2283014; active = hit-call score of the fitted dose curve at least 0.9, where 1 is the maximum). In a few lines:
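Transient HepG2 transfection, NR-Gal4 chimera driving GAL4-UAS reporters; 24 h compound exposure; total RNA, oligo(dT) RT, PCR, fluorescent primer extension, capillary electrophoresis. Upward direction vs DMSO control.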

Test [15] is described as follows: BSK_3C_Vis: BioMAP Diversity Plus: 3C Assay for Morphology Visualization (AID 2283025).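 Also: fitted both ways so gain or loss versus DMSO counts.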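 As to AC50: light microscopy image of cell morphology used as background control.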 The settings on record: primary human endothelial cells (HUVEC). In a few lines:
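Chemicals were added to primary human umbilical vein endothelium, cells were incubated 24 h, and morphology was then visualized by light microscopy. Gain or loss of signal was fitted bidirectionally relative to DMSO.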

Read-out in test [16]: Pselectin, SELP (gene 6403)
Kind of test: BSK_4H_Pselectin: BioMAP Diversity Plus: 4H Assay for Pselectin Biomarker Activity (AID 2283026). The settings on record: primary human endothelial cells (HUVEC); actives raise or lower the signal. In a few lines: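 ELISA read-out of P-selectin on human umbilical vein endothelium after 24 h of dosing. Values derive from bidirectional fitting relative to DMSO. Parallel SRB protein staining flagged overt cytotoxicity.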

Read-out in test [17]: Monocyte Chemoattractant Protein-1 (MCP1), CCL2 (gene 6347)
The experiment in a line: BSK_3C_MCP1: BioMAP Diversity Plus: 3C Assay for Monocyte Chemoattractant Protein-1 (MCP1) Biomarker Activity (AID 2283017). Particulars: primary human endothelial cells (HUVEC); actives raise or lower the signal. An outline of the steps: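 HUVEC, 3C system; 24 h chemical exposure; MCP-1 by ELISA; bidirectional curve fit vs DMSO baseline.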

Molecules are shown by their SMILES. Results filed as inconclusive are left out. Active and inactive are the calls of the source. The calls were made as follows, unless noted: active = hit-call score of the fitted dose curve at least 0.9, where 1 is the maximum; inactive = score below 0.9.

The term AC50 denotes the concentration giving half of the maximal activity seen.

Sequence of Retinoic acid receptor RXR-alpha (Homo sapiens) (P19793 whole entry, looked up, the tested form may be a part): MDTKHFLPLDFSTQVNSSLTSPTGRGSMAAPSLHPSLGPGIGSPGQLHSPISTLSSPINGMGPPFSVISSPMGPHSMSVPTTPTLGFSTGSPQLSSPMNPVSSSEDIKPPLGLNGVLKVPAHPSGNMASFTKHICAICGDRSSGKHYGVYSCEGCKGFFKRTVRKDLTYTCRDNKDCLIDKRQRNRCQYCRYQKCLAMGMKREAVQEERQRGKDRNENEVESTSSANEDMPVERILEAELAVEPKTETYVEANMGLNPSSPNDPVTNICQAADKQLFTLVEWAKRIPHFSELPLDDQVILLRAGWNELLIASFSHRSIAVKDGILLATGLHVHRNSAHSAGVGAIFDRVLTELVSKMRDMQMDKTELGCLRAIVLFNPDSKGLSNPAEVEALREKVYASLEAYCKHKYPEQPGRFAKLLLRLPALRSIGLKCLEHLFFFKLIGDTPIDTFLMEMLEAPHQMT
Sequence of human Thyroid Receptor alpha (THRa1), THRA (gene 7067) (P10827 whole entry, looked up, the tested form may be a part): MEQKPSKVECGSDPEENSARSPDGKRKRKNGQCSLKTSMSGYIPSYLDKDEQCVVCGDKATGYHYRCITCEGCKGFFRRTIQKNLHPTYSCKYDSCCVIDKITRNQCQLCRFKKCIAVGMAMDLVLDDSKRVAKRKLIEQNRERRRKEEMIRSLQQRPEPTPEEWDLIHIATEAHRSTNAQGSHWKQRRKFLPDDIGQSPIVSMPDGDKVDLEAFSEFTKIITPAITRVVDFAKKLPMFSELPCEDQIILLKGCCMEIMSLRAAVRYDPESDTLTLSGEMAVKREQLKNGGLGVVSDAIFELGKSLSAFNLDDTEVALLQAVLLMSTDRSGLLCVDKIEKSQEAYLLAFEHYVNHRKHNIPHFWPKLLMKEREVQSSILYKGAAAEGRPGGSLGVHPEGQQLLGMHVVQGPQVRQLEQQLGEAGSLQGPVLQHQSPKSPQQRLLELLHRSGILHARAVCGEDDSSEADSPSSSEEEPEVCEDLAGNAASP
Sequence of E-selectin (Homo sapiens) (P16581 whole entry, looked up): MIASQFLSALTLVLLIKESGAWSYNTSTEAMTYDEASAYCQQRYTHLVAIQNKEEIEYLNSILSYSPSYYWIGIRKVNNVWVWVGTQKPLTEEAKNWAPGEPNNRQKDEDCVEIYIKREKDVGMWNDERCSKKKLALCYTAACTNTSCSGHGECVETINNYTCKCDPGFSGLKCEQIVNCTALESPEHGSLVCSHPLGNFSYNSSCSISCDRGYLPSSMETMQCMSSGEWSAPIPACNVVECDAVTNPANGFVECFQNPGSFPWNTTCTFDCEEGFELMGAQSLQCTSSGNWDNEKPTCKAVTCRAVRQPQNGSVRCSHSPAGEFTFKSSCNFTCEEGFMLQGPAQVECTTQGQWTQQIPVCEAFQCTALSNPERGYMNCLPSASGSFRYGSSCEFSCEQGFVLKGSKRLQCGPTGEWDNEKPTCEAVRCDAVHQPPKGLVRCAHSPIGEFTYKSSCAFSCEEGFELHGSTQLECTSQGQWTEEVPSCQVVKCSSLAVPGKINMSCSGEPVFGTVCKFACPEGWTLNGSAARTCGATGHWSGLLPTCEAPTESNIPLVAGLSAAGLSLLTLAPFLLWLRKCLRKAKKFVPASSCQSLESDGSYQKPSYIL
Sequence of human Retinoid X Receptor beta (RXRb), RXRB (gene 6257) (P28702 whole entry, looked up, the tested form may be a part): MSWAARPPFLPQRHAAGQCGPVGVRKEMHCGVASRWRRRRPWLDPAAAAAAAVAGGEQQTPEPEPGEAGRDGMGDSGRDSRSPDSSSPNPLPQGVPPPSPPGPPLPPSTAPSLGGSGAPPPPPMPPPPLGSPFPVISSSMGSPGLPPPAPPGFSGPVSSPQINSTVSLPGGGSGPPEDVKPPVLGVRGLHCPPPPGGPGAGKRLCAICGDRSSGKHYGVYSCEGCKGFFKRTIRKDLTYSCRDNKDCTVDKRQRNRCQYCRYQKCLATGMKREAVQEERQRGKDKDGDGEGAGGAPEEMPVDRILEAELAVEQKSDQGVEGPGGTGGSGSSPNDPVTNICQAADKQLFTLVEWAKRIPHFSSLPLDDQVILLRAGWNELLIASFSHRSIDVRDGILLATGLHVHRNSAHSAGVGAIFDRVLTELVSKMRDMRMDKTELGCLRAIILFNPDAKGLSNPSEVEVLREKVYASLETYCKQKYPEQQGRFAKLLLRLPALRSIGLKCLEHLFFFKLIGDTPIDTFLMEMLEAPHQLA

Take `O=C(O)CCC(F)(C(F)(F)F)C(F)(F)F`: the outcome in test [1], in test [2], in test [3], in test [4], in test [5] and in test [6] was inactive. The result in test [7], in test [8], in [9] and in test [10] was inactive.
As to `Nc1ccc(N=Nc2ccc(-c3ccc(N=Nc4c(S(=O)(=O)O)cc5cc(S(=O)(=O)O)c(N=Nc6ccccc6)c(O)c5c4N)cc3)cc2)c(N)c1`, the outcome in [11] and in [12] was inactive.
With `Nc1cccc2ccccc12`, the outcome in test [13], in test [14], in [1], in [2], in test [3] and in [4] was inactive. In addition, the outcome in test [5], in [6], in [7], in test [8], in test [15] and in test [16] was inactive. Moreover, the result in test [9] and in [10] was inactive.
For `Oc1cccc2cccnc12`, the call in [13], in test [14], in [3], in test [5], in test [6] and in test [12] was inactive. The result in test [7], in test [15] and in test [9] was inactive. In addition, the AC50 in test [1] is 20 µM (active); in [2] it was 5.35 µM (active); in test [4] it was 4.97 µM (active); in test [8] it was 2.73 µM (active); in test [10] it was 4.3 µM (active).
Regarding `ClC1=C(Cl)[C@]2(Cl)[C@H]3[C@H]([C@H]4C=C[C@H]3C4)[C@@]1(Cl)C2(Cl)Cl`, the molecule was called inactive in test [14], in [1], in test [2], in [5], in test [6] and in test [12]. The outcome in test [8], in test [9] and in [10] was inactive. In addition, the AC50 in [17] was 3.97 µM (active); in [3], 0.748 µM (active); in [4], 8.54 µM (active); in test [7], 7.55 µM (active); in test [15] it was 13.6 µM (active).
For `COP(=S)(OC)Oc1ccc(S(=O)(=O)N(C)C)cc1`, the outcome in test [13], in test [1], in [2], in test [3], in [5] and in test [6] was inactive. Besides, the outcome in [12], in test [7], in test [8], in [15], in [16] and in test [9] was inactive. Besides, the outcome in [10] was inactive. The AC50 in test [4] was 32.3 µM (active).
On to `COC[C@H](C)N(C(=O)CCl)c1c(C)csc1C`, for which the result in test [13], in test [1], in test [2], in [3], in test [4] and in [5] was inactive. Also, the outcome in [6], in test [7], in [8], in test [15], in test [9] and in test [10] was inactive.
Turning to `ClCc1ccccn1`, the call in test [13] and in test [12] was inactive.
In the case of `Clc1ccc(C2(Cn3cncn3)CC(Br)CO2)c(Cl)c1` (stereo not given), the outcome in [14] and in test [12] was inactive.
As to `CCC[CH2][Sn]([CH2]CCC)([CH2]CCC)[O]C(=O)c1ccccc1`, in test [13], the AC50 is 0.00575 µM (active). In addition, the outcome in test [12] was inactive.
For the molecule `C(=NC1CCCCC1)=NC1CCCCC1`, the outcome in [13] and in test [12] was inactive. Also, the AC50 in test [1] is 20 µM (active); in test [2], 20 µM (active); in test [3], 3.82 µM (active); in test [4], 10.2 µM (active); in test [5], 20 µM (active); in test [6], 28.7 µM (active). The half-maximal activity concentration (AC50) in [7] was 8.96 µM (active); in test [8], 36.5 µM (active); in test [15], 37.3 µM (active); in test [16], 5.42 µM (active); in [9] it was 5.35 µM (active); in test [10], 33.4 µM (active).
For `C=CC(=O)N(C)C`, the result in [13], in test [14] and in test [12] was inactive.
Consider `CC(C)CCCCCCOC(=O)c1ccccc1C(=O)OCCCCCCC(C)C`, for which the result in [1], in test [2], in test [3], in test [4], in test [5] and in [6] was inactive. Moreover, the molecule was classed as inactive in test [12], in test [7], in [8], in [15], in [16] and in [9]. Also, the outcome in test [10] was inactive.
As to `N#CN=C(N)N`, the molecule was classed as inactive in test [13] and in test [12].
For the molecule `CCOC(=O)Nc1cccc(OC(=O)Nc2ccccc2)c1`, the call in [14] and in [12] was inactive.

These data come from PubChem BioAssay (EPA / NIEHS).
